From PubChem
KCNQ2 block: KCNQ2 (rat) channel inhibition; O88943; CHO-K1 KCNQ2, FluxOR thallium flux, 20 min; stronger effect = lower value; B-score at 10 µM; hit rate 1.1% among 310,000; AID 2156;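 active = fluorescence ratio B-score at most minus 3 library SDs, with starting brightness B-score within 2 library SDs, cut at about -5.5 in these data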
KCNQ2 enhance: potentiators of rat KCNQ2 potassium channel. O88943. B-score at 10 µM. CHO-K1 KCNQ2, FluxOR thallium flux fluorescence; stronger effect = higher value. hit rate 0.54% among 310,000;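 active = fluorescence ratio B-score at least 3 SD of library B-scores, with initial fluorescence B-score within 3 of them, cut at about 5.3 in these data; same plate scores as AID 2156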;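 also: B-score of peak minus minimum over baseline fluorescence ratio after K+ and Tl+ stimulus; positive B-score means potentiation of KCNQ2 with more thallium influx and brighter signal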
KCNQ2 block conf: rat KCNQ2 channel inhibition, confirmatory screen | shares compounds with KCNQ2 block | KCNQ2-expressing cells, thallium flux; stronger effect = lower value | activity change, negative = inhibition, % at 10 µM | hit rate 57% among 1,000;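 also: 0% = vehicle wells and values are ratio percent relative to vehicle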
KCNQ1 spec: human KCNQ1 activity in KCNQ2 inhibitor specificity screen; hit rate 15% among 1,000; shares compounds with KCNQ2 block; activity change, negative = inhibition, % at 10 µM; AID 493026; KCNQ1-expressing cells, FluxOR thallium flux fluorescence; stronger effect = lower value;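 active = activity change at least 3 SD of negative controls below their mean in both duplicate wells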;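 also: CHO cells stably transfected with KCNQ1 and depolarized by potassium stimulus; peak minus minimum fluorescence over baseline after thallium addition; 0% = vehicle negative control and -100% = blank without thallium stimulus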
CHO Tl ctr: activity in parental CHO cells lacking KCNQ2; shares compounds with KCNQ2 block; thallium flux counter-screen; stronger effect = lower value; activity change, % at 10 µM; hit rate 14% among 1,000;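 also: 0% = vehicle negative controls with stimulus buffer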
KCNQ2 patch conf: rat KCNQ2 inhibition confirmed by electrophysiology; shares compounds with KCNQ2 block; AID 588531; KCNQ2-expressing cells, automated patch clamp current; calls only at 10 µM; hit rate 49% among 550
Starred values were filed as active, the others as inactive; i = inactive; / = no result given; + = active, no number. This is a sample that favours compounds with a hit; in the whole collection about 1.6% have one here. Unless noted, no rule for the calls is given here.

SMILES | KCNQ2 block | KCNQ2 enhance | KCNQ2 block conf | KCNQ1 spec | CHO Tl ctr | others
CCOc1ccc(S(=O)(=O)NCCC(=O)NCCOc2ccccc2OC)cc1 | i | 1.6 | / | / | /
O=C(/C=C/c1ccc(OCc2ccccc2)c(OCc2ccccc2)c1)c1cccnc1 | i | / | / | / | /
Cc1csc(NC(=O)CCC(=O)N(CC(=O)NC2CCCC2)Cc2ccccc2)n1 | i | / | / | / | /
CC(C)OC(=O)/C(=C/c1ccc2c(c1)c1ccccc1n2C)NC(=O)c1ccccc1 | i | / | / | / | /
O=C(N[C@@H](Cc1ccccc1)C(=O)NCc1ccc(F)cc1)C1CCNCC1 | i | / | / | / | /
COCC1CCCN(C(=O)c2ccc3nc(Cc4cccc(Cl)c4)oc3c2)C1 (centres undefined) | i | / | / | / | /
CC(C)c1nc2ccccc2c2nnc(SCC(=O)NCc3ccco3)n12 | i | / | / | / | /
Clc1ccc(OCCCCCN2CCOCC2)cc1 | i | 0.72 | / | / | /
O=C(Nc1cccc(C(F)(F)F)c1)c1ccc2nc(-c3ccco3)c(-c3ccco3)nc2c1 | -8.5* | -8.5 | -30%* | i | i | KCNQ2 patch conf=+
Cc1ccc2cc(C(c3nnnn3C3CCCC3)N3CCOCC3)c(=O)[nH]c2c1C (centres undefined) | -9.5* | -9.5 | i | i | i
CC(=O)c1cccc(NC(=O)c2ccccc2N(C)S(=O)(=O)c2ccc(C)cc2)c1 | i | / | / | / | /
O=C(NCCn1cc(SCc2ccc(F)cc2)c2ccccc21)c1ccccc1F | -9.1* | -9.1 | i | i | i
COc1ccccc1C(=O)Nc1c(-c2ccccc2)nc2ccccn12 | -7.3* | -7.3 | i | i | i
CCOC(=O)c1c(-c2cccs2)csc1NC(=O)C(C)(C)C | -7* | -7 | -35%* | -37%* | -34%* | KCNQ2 patch conf=i
Cc1ccc(N2C(=O)N(CC(=O)NCc3ccccc3Cl)C(=O)C2C)cc1 (centres undefined) | -6.6* | -6.6 | -28%* | i | i | KCNQ2 patch conf=+
CCOC(=O)c1ccc(NC(=O)CCc2ccc(CC)o2)cc1 | i | / | / | / | /
COCCN(CC1CCCN(C2Cc3ccccc3C2)C1)C(=O)CCC(N)=O (centres undefined) | i | / | / | / | /
COc1ccc(-c2nc3cc(C)ccn3c2NCc2ccc3c(c2)OCO3)cc1 | i | / | / | / | /
CC1CCN(C(=O)/C(=C/c2ccccc2Cl)c2ccccc2)CC1 | -7.5* | -7.5 | -32%* | i | i | KCNQ2 patch conf=i
COc1ccc(-n2nc(C(=O)NCC(=O)N3CCN(c4ccccc4)CC3)c3ccccc3c2=O)cc1OC | i | / | / | / | /
Cc1ccc(/C=C/C(=O)N2CCCC(C(N)=O)C2)o1 (centres undefined) | i | 0.56 | / | / | /
CCCC(C(=O)Nc1ccncc1)c1ccccc1 (centres undefined) | i | 0.01 | / | / | /
CCn1cc(C(=O)NCCCOC(C)C)c(=O)c2cc(S(=O)(=O)N3CCC(C)CC3)ccc21 | i | / | / | / | /
COc1ccc(C(=O)/C=C/c2cccs2)c(OC(=O)N2CCOCC2)c1 | i | 0.23 | / | / | /
CC(=O)c1ccc(-n2c(C)ccc2-c2ccccc2)cc1 | i | / | / | / | /
SMILES | KCNQ2 block | KCNQ2 enhance | KCNQ2 block conf | KCNQ1 spec | CHO Tl ctr | others
CCN(CC(=O)Nc1ccccc1C(F)(F)F)C(=O)c1cc(-c2ccccc2)nn1-c1ccccc1 | -9.3* | -9.3 | i | i | i
Cc1sc(NC(=O)c2ccco2)c(C(=O)c2ccc(Cl)cc2)c1C | i | / | / | / | /
Cc1occc1C(=O)NNC(=O)COc1ccc(Br)cc1Br | i | / | / | / | /
COc1ccc(Cl)cc1NC(=O)C(C)N(C)Cc1cccc(Cl)c1Cl (centres undefined) | -7.3* | -7.3 | i | i | i
CCS(=O)(=O)n1nc(-c2ccccc2)nc1NCc1ccco1 | i | 0.01 | / | / | /
NC(=O)C1CC(O)CN1c1nc(CN2CCOCC2)nc2scc(-c3ccccc3)c12 (centres undefined) | -8.9* | -8.9 | i | i | i
CCCSc1nc(NCc2ccco2)c2c3c(sc2n1)COC(C)(C)C3 | -9.8* | -9.8 | i | i | i
COc1cc2[nH]c(C(=O)Nc3ccc(F)cc3)cc2c(OC)c1OC | i | 1.4 | / | / | /
Cc1c(Cl)cccc1NC(=O)CCN1CCC(C(N)=O)CC1 | i | / | / | / | /
CCOC(=O)[C@@H]1[C@H]2COc3ccc(Br)cc3[C@@H]2N2C(=O)N(c3ccc(C(F)(F)F)cc3)C(=O)[C@@]12C | i | / | / | / | /
Cc1ccc(C(=O)CSc2nnc(COc3ccc(C#N)cc3)n2-c2ccccc2)cc1 | i | 0.91 | / | / | /
